# From PubChem BioAssay
# In the library only some 1.4% were active in any assay of this set; here they are far more common.
# LEDGF integ inh: blockers of LEDGF/p75-dependent integrase strand transfer – biochemical, TR-FRET, high throughput, primary screen. HIV-1 integrase (with human LEDGF/p75). TR-FRET IN-LEDGF/p75 DNA integration, Eu/Cy5. inhibition, % at 3.7 µM. hit rate 0.64% among 370,000;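 active means inhibition above the screen-wide mean plus 3 SD, cut at about 13% in these data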;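 further: signal is the Cy5 over europium emission ratio at 671 and 618 nm; 0% = plate median of compound wells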
# UHRF1 binding: UHRF1 methylated DNA binding inhibitors, primary screen, counter-screen for MBD2 inhibitor project, biochemical, TR-FRET, human UHRF1, single concentration | E3 ubiquitin-protein ligase UHRF1 (Homo sapiens), Q96T88 | UHRF1 binding to methylated oligo | inhibition, % at 4.4 µM | hit rate 0.75% among 370,000;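 further: UHRF1 SRA domain binding a hemimethylated CpG hairpin DNA probe; 0% = median of test compound wells and 100% = reference inhibitor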
# Casp6 inh: human caspase-6 inhibitors, primary screen, biochemical, VEID-R110 fluorescence, single point, set 2; purified caspase-6, Z-VEID-R110 cleavage fluorescence; inhibition, % at 12.5 µM; hit rate 0.53% among 350,000; AID 686996, 2013;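 active means mean inhibition across replicates at least about 35%, with every replicate also reaching that limit, limit read from the data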;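 further: 0% = median of neutral control wells and 100% = no fluorescence left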
# MBD2 inh: inhibitors of MBD2 binding to methylated DNA, primary screen, biochemical, TR-FRET, DNA-binding domain, human | Methyl-CpG-binding domain protein 2 (Homo sapiens), Q9UBB5 | MBD2 binding to methylated oligonucleotide | inhibition, % at 4.4 µM | hit rate 0.31% among 370,000; in the data active means inhibition above about 13%
# Target sequence (Q9UBB5 whole entry, looked up, the tested form may be a part): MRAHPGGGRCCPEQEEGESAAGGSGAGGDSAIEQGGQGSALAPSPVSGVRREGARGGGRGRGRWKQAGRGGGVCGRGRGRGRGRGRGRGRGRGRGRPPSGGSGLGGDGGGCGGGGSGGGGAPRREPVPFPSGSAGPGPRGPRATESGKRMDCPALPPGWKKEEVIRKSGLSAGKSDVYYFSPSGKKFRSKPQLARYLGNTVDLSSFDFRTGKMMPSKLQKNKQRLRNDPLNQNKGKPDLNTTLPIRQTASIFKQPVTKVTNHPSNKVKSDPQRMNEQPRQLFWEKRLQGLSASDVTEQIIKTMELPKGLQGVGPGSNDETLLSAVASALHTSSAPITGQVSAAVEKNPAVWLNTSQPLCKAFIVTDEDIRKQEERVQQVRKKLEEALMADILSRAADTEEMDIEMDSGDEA
# UHRF1 DNA bind: UHRF1 methylated DNA binding inhibitors, counter-screen for MBD2 inhibitor project, biochemical, TR-FRET, human UHRF1 | shares compounds with MBD2 inh | UHRF1 binding to methylated oligonucleotide | inhibition, % at 4.4 µM | hit rate 25% among 1,000;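 further: UHRF1 SRA domain binding a labeled hemimethylated CpG hairpin DNA; 0% = vehicle only and 100% = reference inhibitor with vehicle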
# MBD2 DBD conf: inhibitors of MBD2 binding to methylated DNA, confirmation, biochemical, TR-FRET, DNA-binding domain, human; shares compounds with MBD2 inh; TR-FRET MBD2-DBD binding to methylated oligonucleotide; inhibition, % at 4.4 µM; hit rate 26% among 1,000; in the data active means inhibition above about 14%
# * marks the source's active call; other numbers are inactive results; / = no result given. Unless noted, no stated cut-off is given here; in the data, active means inhibition above about 21%; inactive means the rest.
SMILES,LEDGF integ inh,UHRF1 binding,Casp6 inh,MBD2 inh,UHRF1 DNA bind,MBD2 DBD conf
CCOc1cccc(=O)c2c(C)n(Cc3ccccc3)c(C)c12,-0.9,-2.6,1.6,0.1,/,/
O=C(O)c1ccc2c(c1)C(=O)/C(=C\c1ccco1)C2=O,79.4*,88.0*,40.6*,28.5*,38.1*,0.1
Cc1ccc(S(=O)(=O)N(CC(=O)Nc2ccccc2C(=O)O)c2ccccc2C)cc1,-0.6,1.7,1.5,-0.4,/,/
C[C@H]1CN([C@@H](C)CO)C(=O)Cc2cc(NS(=O)(=O)c3ccc(F)cc3)ccc2O[C@H]1CN(C)C(=O)NC1CCCCC1,/,/,-1.7,/,/,/
Cc1c(Nc2nc3ccccc3nc2N2CCN(c3ccccc3)CC2)c(=O)n(-c2ccccc2)n1C,0.6,1.7,/,-6.1,/,/
COCc1cn(CC[C@@H]2CC[C@H](NC(=O)c3ccc(F)cc3)[C@@H](CO)O2)nn1,/,/,-1.2,/,/,/
CCOC(=O)c1ccc(NC(=O)NC2CCN(CC(=O)NCc3ccc4c(c3)OCO4)CC2)cc1,1.1,2.7,/,18.6*,7.9,3.6
CCOC(=O)[C@H]1[C@H]2COc3ccccc3[C@@H]2N2C(=O)c3ccccc3NC(=O)[C@@]12C,0.0,19.6,4.1,17.8*,6.5,2.5
O=C1c2cccc(NCCNCCO)c2C(=O)c2cccc(NCCNCCO)c21,6.5,93.4*,-21.1,107.0*,92.7*,107.6*
COc1ccccc1NC(=O)N1CCC(c2nc3cc(C)c(C)cc3[nH]2)CC1,0.4,18.5,/,13.4*,5.9,1.9
Cc1cc(C)cc(CC(=O)N2CCC2(C)C(=O)NS(=O)(=O)c2ccccc2)c1 (configuration not stated),-3.3,0.7,-2.1,5.6,/,/
Cc1ccc(NC(=S)N(CCCN2CCN(C)CC2)Cc2cccs2)cc1,3.9,25.2*,-5.9,16.3*,8.9,2.7
CO[C@@H]1CN(C)C(=O)c2cc(NC(=O)C3CC3)ccc2OC[C@H](C)N(Cc2ccncc2)C[C@@H]1C,/,/,-1.1,/,/,/
C=CCN1C(=O)[C@]2(O[C@H](CCn3cc(CCO)nn3)[C@@H]([Si](C)(C)c3ccc(OC)cc3)[C@@H]2C)c2cc(N3C(=O)c4cccc5cccc3c45)ccc21,/,/,0.4,/,/,/
COC(=O)c1ccccc1NC(=O)CSc1nc(O)cc(=O)n1C1CCCC1,12.9,24.2*,/,13.4*,5.3,2.5
O=C1CN(C(=O)COC(=O)c2cccs2)c2ccccc2N1,1.8,1.7,3.9,7.9,/,/
CCN(CC(=O)Nc1c(F)cccc1F)C(=O)/C=C/c1ccc2ccccc2n1,9.9,63.8*,46.6*,29.6*,65.5*,57.8*
C[C@@H]1CCCCO[C@@H](CN(C)S(=O)(=O)c2ccc(F)cc2)[C@@H](C)CN([C@H](C)CO)C(=O)c2cc(NS(=O)(=O)c3ccccc3)ccc2O1,/,/,-2.5,/,/,/
CCCc1cc(=O)[nH]c2nnc(SCC(=O)Nc3cccc(NC(C)=O)c3)n12,-1.1,1.1,1.3,15.5*,4.7,6.0
COc1ccc(NC(=O)[C@@H]2CC=C[C@@H]3CCN(C4CCCCC4)C(=O)[C@@H]32)cc1,1.5,-2.4,/,63.6*,6.5,1.2
CCOC(=O)CN1C(=O)S/C(=C/c2ccco2)C1=O,-1.0,-4.7,10.8,-3.4,/,/
CCCn1c(N)c(N2CCCCC2)c(=O)n(CC(=O)Nc2ccc(OC(F)(F)F)cc2)c1=O,11.5,23.7*,/,17.6*,15.4,2.4
C[C@@H]1CN([C@@H](C)CO)S(=O)(=O)c2ccc(C#CC3CC3)cc2O[C@@H]1CN(C)C(=O)c1ccccn1,/,/,0.1,/,/,/
CCCNC(=O)C[C@H]1C[C@@H]2c3cc(NS(C)(=O)=O)ccc3O[C@@H]2[C@H](CO)O1,/,/,3.7,/,/,/
C/C=C/C=[N+](\[O-])C(C)/C(=N/O)c1ccc(F)cc1 (configuration not stated),1.1,4.9,/,14.2*,0.7,1.0
SMILES,LEDGF integ inh,UHRF1 binding,Casp6 inh,MBD2 inh,UHRF1 DNA bind,MBD2 DBD conf
COc1cccc(-c2oc3c(c2-c2ccc(Br)nc2)C(O)CCC3)c1 (configuration not stated),0.7,15.4,0.0,13.4*,21.6*,28.2*
Cc1ccc(NC(=O)CN(C)CC(=O)Nc2c(C)cccc2C)c(Br)c1,-0.9,-2.4,/,37.7*,-0.4,4.7
O=S(=O)(NCC1CCCO1)c1ccc2oc3ccc(S(=O)(=O)NCC4CCCO4)cc3c2c1 (configuration not stated),2.4,-1.8,/,18.5*,11.6,3.1
COc1ccc(OCc2nn3c(-c4ccccn4)nnc3s2)cc1,2.6,0.0,/,22.4*,5.1,3.1
COc1ccc(S(=O)(=O)Nc2cccc3c2O[C@@H](CN(C)Cc2ccccc2)[C@@H](C)CN([C@@H](C)CO)C3=O)cc1,/,/,-2.1,/,/,/
Cc1c(Nc2c3ccccc3nc3ccccc23)c(=O)n(-c2ccccc2)n1C,-4.0,-2.4,4.6,24.4*,0.6,-5.4
CCN(CC)C(=O)C1CCC(CNS(=O)(=O)c2cccc3cccnc23)CC1 (configuration not stated),1.2,-1.6,-0.3,-3.2,/,/
Cc1ccc(S(=O)(=O)N(C)C[C@H]2Oc3c(NC(=O)C4CCOCC4)cccc3C(=O)N([C@H](C)CO)C[C@@H]2C)cc1,/,/,2.6,/,/,/
CN(CC(=O)Nc1ccc(N2CCOCC2)cc1)C(=O)CCNC(=O)c1ccccc1Cl,-6.0,4.6,1.7,14.1*,10.0,2.2
C[C@H](CO)N1C[C@H](C)[C@H](CN(C)C(=O)NC2CCCCC2)Oc2ccc(NC(=O)C3CC3)cc2CC1=O,/,/,-0.1,/,/,/
COc1ccc(NC(=O)Nc2cccc3c2O[C@H](CN(C)C(=O)NC(C)C)[C@H](C)CN([C@H](C)CO)C3=O)cc1,/,/,-1.2,/,/,/
O=C(NCc1ccncc1)C1CCC(=O)N(CCc2ccc(Cl)cc2)C1 (configuration not stated),1.1,48.7*,0.4,24.5*,6.0,2.3
CC(=O)Nc1ccc2nc(C)n(Cc3ccc(Cl)cc3)c(=O)c2c1,1.5,22.7*,/,14.6*,6.4,2.5
O=C(NCC(c1cccs1)N1CCOCC1)c1cn(-c2ccccc2)nc1-c1ccc(Cl)cc1 (configuration not stated),4.0,-5.1,6.9,14.1*,7.4,2.8
C=CCn1c(=O)c2c(nc3n2CCCN3Cc2ccccc2)n(C)c1=O,6.5,25.0*,-2.7,15.2*,5.3,2.1
C[C@@H]1CN([C@H](C)CO)C(=O)Cc2cc(NC(=O)CCN3CCOCC3)ccc2O[C@@H]1CN(C)S(=O)(=O)c1cccs1,/,/,-6.5,/,/,/
